These results are taken from PubChem BioAssay (NCI).

The panel holds about 83,000 compounds, 20% with a hit somewhere; the sample as a whole holds those more often.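 Method: cells in 96-well plates; compound added at one concentration; 48 h incubation; percent growth measured; values under 10 scored active.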 Values without a mark were called inactive. The source made the active and inactive calls.

This test has as its system NCI/ADR-RES ovarian. Kind of test: NCI-60 one-dose screen, 48 h (100 = growth as untreated, 0 = no growth, -100 = all killed). Conditions: 10 µM unless noted.
As for `Fc1c[c-]c(-c2ccccn2)c(F)c1.[CH3-].[Pt+2].c1ccc([PH+](c2ccccc2)c2ccccn2)cc1`, the growth is 32.1%. The result for `CC(=O)O[C@@H]1CC[C@]2(C)[C@H]3CC[C@]4(C)C(=O)CC[C@H]4[C@@H]3C[C@@H]3SC(N)=N[C@@]32C1` reads 44%; that for `COc1cc2c(cc1OCc1ccccc1)C(CC(C)C)=[N+](C)CC2`, 101%. The value for `CC(C)=CCC[C@H](C(=O)O)[C@@H]1CC[C@]2(C)C3=C(CC[C@@]12C)[C@@]1(C)CC[C@H](O)C(C)(C)[C@@H]1CC3` was 102%. For `CC(C)=CCc1c(O)c(C(=O)CC(C)C)c(O)c2c(-c3ccccc3)cc(=O)oc12`, the growth is 35.6%. For the compound `Cc1ccc(C(Cc2ccccc2)NCCO)cc1` (centres undefined), the growth is 100%.

With `O=C(O)CNC(=O)C(Cl)(Cl)Cl`, the growth is 108%. `COC(=O)[C@@H](C)C[C@H](Cc1ccccc1)NC(=O)c1csc([C@@H](C[C@H](C(C)C)N(C)C(=O)[C@@H](NC(=O)[C@H]2CCCCN2C)c2ccc(F)cc2)OC(C)=O)n1`: the growth is 5.55% (active). The value for `C[C@]12CC[C@H]3[C@@H](C[C@@H]4SC(Nc5ccccc5)=N[C@@]45CC(O)CC[C@]35C)[C@@H]1CCC2O` (some centres undefined) was 36.3%; that for `COc1ccc(/C=C\c2cc(OC)c(OC)c(OC)c2)cc1NC(=O)/C=C/c1cc(OC)c(OC)c(OC)c1` was 8.42% (active). The result for `O=C(N/N=C/c1ccc(N(CCCl)CCCl)cc1)c1cccc2ccccc12` reads 72.9%. In the case of `CC(=O)O[C@H](C[C@H](C(C)C)N(C)C(=O)[C@@H](NC(=O)[C@H]1CCCCN1C)C(C)C)c1nc(C(=O)N[C@@H](Cc2ccccc2)C[C@H](C)C(=O)O)c(CCOCc2ccccc2)s1`, the growth is 9.71% (active). The value for `COc1cc2c(cc1OCCCCn1c(-c3cccs3)nc3ccccc31)N=C[C@@H]1CCCN1C2=O` was 36.5%; that for `C1CCC2(CC1)OOCNCOO2` was 101%; that for `COC1=CC(=O)O[C@@H](/C=C/c2ccc3c(c2)OCO3)C1` was 95.7%. Turning to `O=C(CC1(O)C(=O)Nc2ccc(Cl)cc21)c1ccc(C(=O)NCC2CCC3(CC2)OOC2(CCCCC2)OO3)cc1` (centres undefined), the growth was 58.3%. For `C/C(=C\c1ccn(-c2ccc(N)cc2C(F)(F)F)n1)[C@@H]1C[C@@H]2O[C@]2(C)CCC[C@H](C)[C@H](O)[C@@H](C)C(=O)C(C)(C)[C@@H](O)CC(=O)O1`, the growth was 1.74% (active). Regarding `O=NNc1ccccn1`, the growth was 75.1%. The value for `N#CC1(c2ccccc2)CCN(Cc2ccccc2)CC1` was 99.7%; that for `CN(C)CCCOc1ccc2c(c1)c(C(=O)C(=O)NCCO)cn2Cc1ccccc1` was 108%; that for `CC12CCC=CC1CCC1C2CCC2(C)C(c3ccc(=O)oc3)CCC12O` (centres undefined) was -51.5% (active). On to `CCCCOc1ccc(C(N)Cc2ccccc2)cc1` (centres undefined), for which the growth was 105%. `CCC1CN1CCCCN1CC1CC` (centres undefined): the growth is 103%. In the case of `CC1(C)C(C(=O)c2cn(CCCCF)c3ccccc23)C1(C)C`, the growth is 98.1%. The result for `Cc1cc(N(CCCl)CCCl)ccc1C=Nc1cccnc1` reads 71.6%. Regarding `COC(=O)[C@H](Cc1ccccc1)NC(=O)c1csc([C@@H](C[C@H](C(C)C)N(C)C(=O)[C@@H](NC(=O)[C@H]2CCCCN2C)C2CC2)OC(C)=O)n1`, the growth is 15.9%. The value for `[Cl][Hg][c]1cc(Br)cc(Br)c1` was 81.1%; that for `COc1ccc2c(c1)c(-c1nc(-c3c[nH]c4ncccc34)cs1)cn2CCCCN1CCCCC1` was 1.16% (active). The result for `C=COC(=O)CCN1CC1` reads 111%; that for `COC(=O)[C@@H](C)C[C@H](Cc1ccccc1)NC(=O)c1csc([C@@H](C[C@H](C(C)C)N(C)C(=O)[C@@H](NC(=O)[C@H]2CCCCN2C)C2CCCCC2)OC(C)=O)n1`, 10.6%. The result for `CCOC(=O)[C@@H](C)C[C@H](Cc1ccccc1)NC(=O)c1csc([C@@H](C[C@H](C(C)C)N(C)C(=O)CNC(=O)[C@H]2CCCCN2C)OC(C)=O)n1` reads 74.7%.

As to `CC1=C(CNO)C2=C(C)C3(CC3)[C@@](C)(O)C(=O)C2=C1`, the growth was 29.7%.

Take `C[C@]12CCc3sc(-c4ccccc4O)nc3C1=CC[C@@H]1[C@@H]2CC[C@]2(C)C(=O)CC[C@@H]12`: the growth was 106%. Consider `COC(=O)[C@@H](C)C[C@H](Cc1ccc2ccccc2c1)NC(=O)c1csc([C@@H](C[C@H](C(C)C)N(C)C(=O)[C@@H](NC(=O)[C@H]2CCCCN2C)C(C)C)OC(C)=O)n1`, for which the growth is 60.3%.
